PubChem BioAssay AID1671190 (National Center for Advancing Translational Sciences (NCATS), 2021)
Hit rate of the full screen: of about 580,000 compounds, about 6,100 (1.1%) were called active. About 15% were inconclusive and are not listed. The full list was thinned out, with actives kept by preference. A number with no mark means an inactive call. Calls follow the shape of the dose curve; as a rule, active = well fitted inhibition curve with a large enough effect; inconclusive = small, poorly fitted or top-dose-only effect, or another doubt; inactive = no such curve, though single readings can be large or run the other way.

molecular target: Polyunsaturated fatty acid lipoxygenase ALOX12 (Homo sapiens) (UniProt P18054); assay: Primary qHTS assay for inhibitors of human arachidonate 12S-lipoxygenase (ALOX12): Round 2; details: purified 12hLO, xylenol orange hydroperoxide absorbance; series mostly up to 108 µM; activity change, negative = inhibition: at the top concentration
Sequence (P18054 whole entry, looked up): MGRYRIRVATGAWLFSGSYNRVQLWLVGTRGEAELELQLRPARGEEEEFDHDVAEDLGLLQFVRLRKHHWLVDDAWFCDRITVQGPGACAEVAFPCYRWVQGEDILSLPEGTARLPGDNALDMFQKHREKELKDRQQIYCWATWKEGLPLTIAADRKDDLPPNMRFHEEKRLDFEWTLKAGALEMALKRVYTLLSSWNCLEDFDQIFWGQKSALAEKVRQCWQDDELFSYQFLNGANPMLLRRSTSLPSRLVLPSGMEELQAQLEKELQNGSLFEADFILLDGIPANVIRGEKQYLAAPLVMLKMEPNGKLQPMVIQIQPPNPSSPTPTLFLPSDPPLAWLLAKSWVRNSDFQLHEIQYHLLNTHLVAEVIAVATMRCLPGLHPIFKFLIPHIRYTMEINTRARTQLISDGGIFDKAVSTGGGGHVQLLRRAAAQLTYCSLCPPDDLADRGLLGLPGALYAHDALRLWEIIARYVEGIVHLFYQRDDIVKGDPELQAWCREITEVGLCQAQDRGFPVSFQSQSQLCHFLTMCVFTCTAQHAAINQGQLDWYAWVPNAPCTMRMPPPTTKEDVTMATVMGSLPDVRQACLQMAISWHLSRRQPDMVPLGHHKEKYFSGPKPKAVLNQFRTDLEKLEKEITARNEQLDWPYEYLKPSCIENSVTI
Summary of the method: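 Purified human 12hLO at 150 nM in 25 mM Hepes, 0.01% Triton X-100, pH 7.0, preincubated 15 min at room temperature with compound. Reaction started with 40 uM arachidonic acid, 30 min at room temperature. Hydroperoxide measured by Fe-xylenol orange, 573/405 nm absorbance ratio.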
% is scaled to controls: 0 for no effect and ±100 for the full control effect; potency is read from the fitted curve at half-maximal effect.

SMILES	activity change, negative = inhibition	Potency
CCCn1nnc(NC(=O)c2cc3ccccc3cc2OC)n1	-6.59%	
Cc1nnc(SCC(=O)Nc2sc3c(c2C#N)CCCC3)n1CC(C)C	3.74%	
Cc1ccc(C(=O)Nc2cc3c(cc2N2CCCC2)n(C)c(=O)c(=O)n3C)cc1	12.9%	
CCCc1nc(C#N)c(N2CCN(c3ccccc3)CC2)o1	-22.7%	
CC1(C)Cc2sc3c(=O)n(Cc4ccc(Cl)cc4Cl)cnc3c2CO1	-10.1%	
CCOC(=O)C(NC(=O)CC(C)C)(Nc1sc2c(c1C(N)=O)CCCC2)C(F)(F)F (centres undefined)	0.0335%	
Cc1scc(C(=O)NNC(=S)NCC(C)C)c1C	-23.5%	
COc1cccc(NC(=O)C2C(c3ccccc3)C2(Cl)Cl)c1 (centres undefined)		35.5 µM (active)
CCn1c(SCC(=O)NC2CC2)nnc1-c1ccncc1	0%	
CCOC(=O)N1CCN(Cc2nc(Cc3cccc(C(F)(F)F)c3)no2)CC1	15.8%	
NC(=O)c1c(Nc2nc3c(F)cccc3s2)sc2c1CCCC2		28.2 µM (active)
Cc1ccc(-c2cn(CCC(N)=O)c(=O)cn2)cc1	-22.8%	
CC(C)(C)c1ccc(C(=O)NCC(c2ccco2)S(=O)(=O)c2ccc(F)cc2)cc1 (centres undefined)	-22.1%	
Cc1ccc(/C=C/C(=O)Nc2ccc([N+](=O)[O-])c(NC(=O)/C=C/c3ccc(C)o3)c2)o1		6.31 µM (active)
CCOC(=O)CSc1nnc(NC(=O)C2CC(=O)N(c3ccc(F)cc3)C2)s1 (centres undefined)		39.8 µM (active)
Cc1cccc(NC(=O)c2ccccc2NC(=O)CN2CCN(S(=O)(=O)c3cccs3)CC2)c1	3.21%	
O=C(c1cccc(Cl)c1)N1CCC2(CC1)NCc1ccccc1NC2=O	3.75% [at 6.33 µM]	
COc1ccc(-c2cn(-c3ccc(C)cc3)c(=O)n2CC(=O)Nc2ccc(OC)c(OC)c2)cc1	-3.1%	
CC(O)CNCCOc1cccc(Oc2ccccc2)c1 (centres undefined)	-17.6%	
Cc1oc(-c2ccccc2)nc1C(=O)NC(C1CC1)C1CC1	-4.72%	
FC(F)(F)c1ccccc1-c1nc(-n2ccnc2)c2ccccc2n1		15.8 µM (active)
O=C(Cc1ccccc1)Nc1sc2c(c1C(=O)Nc1ccc(Br)cc1)CCC2	-16%	
CCN1C(=O)[C@H]2[C@@H](c3ccccc3)N[C@]3(CCCN(Cc4ccc(C)cc4)C3=O)[C@H]2C1=O		4.47 µM (active)
COc1ccccc1NS(=O)(=O)c1ccc2oc(SCCOc3ccccc3F)nc2c1	-14%	
COc1ccc(-c2noc(-c3cc4cc(Cl)ccc4oc3=O)n2)cc1OC	-21.2%	
O=C(Oc1ccccc1Cl)c1ccc(N2CCOCC2)c([N+](=O)[O-])c1	-10%	

SMILES	activity change, negative = inhibition	Potency
Cc1ccc(CN2CCN(C(=O)CCC[C@H]3NC[C@@H]4C[C@H]3CN(Cc3ccccc3)C4)CC2)cc1	-13.9%	
Cc1[nH]nc2c1C(c1ccccc1Br)C1=C(COC1=O)N2 (centres undefined)	-14.3%	
CCc1ccccc1NC(=O)CSc1nc2ccccc2nc1C	-0.561%	
COc1cc(C2C(C(=O)c3sc(C)nc3C)=C(O)C(=O)N2CCN(C)C)cc(OC)c1OC (centres undefined)	3.5%	
CC(=O)CCc1ccc(OCC(O)CNC(C)(C)CO)cc1 (centres undefined)	18.8%	
O=C(Nc1cccnc1)[C@@H]1C[C@@H](c2ccc(F)cc2)N([S+](=O)([O-])c2ccccc2)C1	10.5% [at 176 µM]	
CCc1ccccc1NC(=O)CSc1nc2c(=O)[nH]cnc2n1CC	-4.33%	
CN(C)c1ccc(C=C2C(=O)OC3(CCCC3)OC2=O)cc1		44.7 µM (active)
COC(=O)c1ccc2nc(C3CCCCC3)c(Cc3cccc(F)c3)n2c1	-27.2%	
CCC(=O)Nc1ccc2nnc(-c3ccc(C(=O)Nc4ccc(OC)cc4)cc3)n2c1	1.26%	
CCOc1cc(C2/C(=C(/O)c3ccc(S(=O)(=O)N4CCCCC4)cc3)C(=O)C(=O)N2CCOC)ccc1O (centres undefined)	-11.4%	
Cc1ccccc1-c1cc(-c2ccccc2C)[nH]n1	-23.8%	
CCCCCCn1c(NC)nc2c1c(=O)[nH]c(=O)n2C	-2.64%	
O=C(NCC1CCOCC1)C1COc2ccccc2O1 (centres undefined)	38%	
Clc1ccc(Cn2ncc3c(NCc4cccnc4)ncnc32)cc1	9.76%	
N#C/C(=C/NC(=O)c1ccccc1)C(=O)N1CCOCC1	1.49%	
CC(=O)c1c(C)[nH]c(C(=O)c2oc3ccc(Cl)cc3c2C)c1C	-13.1%	
Cn1nc(C(C)(C)C)cc1NC(=O)c1cccc(F)c1	-45%	
CC(c1ccc(S(N)(=O)=O)cc1)N(C)C(=O)CCc1ncc(-c2ccc(Cl)cc2)o1 (centres undefined)	-1.85%	
C=CCNC(=S)N(CC)CC	24.5%	
Cc1cc(C)c(-c2csc(NC(=O)Cn3ncc4ccccc4c3=O)n2)c(C)c1	-28.9%	
CCOC(=O)c1nc2ccccc2nc1NCc1ccc(C)cc1	-2.85%	
COc1cc2c(cc1O)NC(=O)CC2c1cn[nH]c1-c1cc(C)ccc1C (centres undefined)	22.7%	
COc1cc(C2/C(=C(\O)c3ccc4c(c3)CC(C)O4)C(=O)C(=O)N2Cc2ccco2)ccc1O (centres undefined)	-13.7%	
O=C(Nc1ccc2c(c1)OCCO2)c1nn(-c2ccccc2)c(=O)c2ccccc12	0.0556%	
Cc1ccc(C)c(NC(=S)NNC(=S)Nc2ccc(C(C)C)cc2)c1		35.5 µM (active)

SMILES	activity change, negative = inhibition	Potency
C#CCNC(=O)CC[C@@H]1CNC(=O)[C@@H]2C[C@H](NC(=O)Nc3cccc(Cl)c3)CN12	-15.5% [at 176 µM]	
CC(=O)c1c(N2CCOCC2)nc(=S)n(Cc2ccccc2)c1C	0%	
Cc1ccc(CN2CCN(c3nc4ccccc4o3)CC2CCO)cc1 (centres undefined)	15.7%	
COc1ccccc1CN(C)C(=O)NCc1ccc(S(=O)(=O)N2CCCCC2)cc1	-8.8%	
O=C(CC(NC(=O)c1ccccc1)c1ccccc1)NC12CC3CC(CC(C3)C1)C2 (centres undefined)	56.1%	
CC(C)c1ccc(Nc2nnc(SCC(=O)c3nnc(-c4ccccc4)o3)s2)cc1		39.8 µM (active)
O=C1C(=O)N(CCCN2CCOCC2)C(c2ccc([N+](=O)[O-])cc2)/C1=C(\O)c1ccc2c(c1)OCCO2 (centres undefined)	-19.6%	
COC(=O)COc1ccc2c(=O)c(Oc3ccccc3Br)coc2c1	0%	
O=C(CCNC(=O)N1CCN(C(=O)c2cc3ccccc3[nH]2)CC1)NCc1ccccn1	8.38%	
O=C(NCCc1nc2ccccc2[nH]1)c1ccc(N2CCCN(Cc3cccc(F)c3)C2=O)cc1	5.35%	
CCOC(=O)CSc1nnc(CNC(=O)c2cccs2)n1-c1ccccc1	15.4%	
COc1c(O)cc2oc(-c3ccc(O)c(O)c3)cc(=O)c2c1O		31.6 µM (active)
CCCC1CCC(c2ccc(-c3ccc4c(n3)CCC(CCC)C4)cc2)CC1 (centres undefined)	-17.4%	
CCCCCn1c(=O)[nH]c2cc(C(=O)NCCN(C)CCCC)ccc2c1=O	-11.6%	
COc1ccccc1-c1nc(N2CCN(C)CC2)c2ccccc2n1		28.2 µM (active)
O=C(/C=C/c1cc2cc(Cl)ccc2o1)NC1CCCC1	-6.52%	
COc1cc(/C=C/C(N)=O)cc(OC)c1OC	10.5%	
Cc1cc2nc(-c3ccccc3)c(-c3ccccc3)nc2cc1C	-2.87%	
O=C(Nc1cccc2cccnc12)C1=C(c2ccccc2)S(=O)(=O)CCO1	23.8%	
Cc1ccccc1-c1cc(=O)c2cc(NC(=O)c3ccccc3F)ccc2o1	12.3%	
CC(C)c1noc(C(C)Sc2nc(C3CC3)nc3ccccc23)n1 (centres undefined)	7.22%	
Cc1ccc(NC(=S)NCCc2ccc(Cl)cc2)c(C)c1		35.5 µM (active)
CC(=O)NC1(C)CCN(Cc2cccc(-c3ccc(C(=O)c4ccccc4)cc3)c2)C1 (centres undefined)		39.8 µM (active)
CN1CCN(c2ccc3nnc(C4CCC4)n3n2)CC1	54.1%	
C/C(=N\NC(=S)Nc1ccc(C)cc1)c1cc2ccccc2o1		25.1 µM (active)
O=C(N/N=C/C=C/c1ccccc1)C1CC1(c1ccccc1)c1ccccc1 (centres undefined)	17.3%	

SMILES	activity change, negative = inhibition	Potency
Cc1cccc(N2CCN(C(=O)c3ccccc3NC(=O)C3CCCCC3C(=O)O)CC2)c1 (centres undefined)	-15%	
N#Cc1ccc(-c2nc(C(=O)NC3CCCCCC3)no2)cc1	7.37%	
Cc1ccc2[nH]cc(C(C(=O)O)N3CCN(c4ccccc4)CC3)c2c1 (centres undefined)	69.7%	
COc1ccc(NC(=O)[C@@H]2C[C@@H](c3cccc(C(F)(F)F)c3)N(Cc3cnn(C)c3)C2)cn1	0.79%	
O=C(/C=C/c1ccc(Cl)c([N+](=O)[O-])c1)c1cccnc1		17.8 µM (active)
N#Cc1c(-c2cccs2)nc(SCC(=O)c2ccc(Br)cc2)[nH]c1=O		7.08 µM (active)
Cc1ccc(C(CNC(=O)c2cc3ccccc3oc2=O)N(C)C)o1 (centres undefined)	8.45%	
O=C(CN1CCN(Cc2ccc(Cl)cc2)C1=O)NCc1ccc(F)cc1	-16.3%	
CCCc1cc(=O)oc2c(C)c(OCC(=O)c3ccc(-c4ccccc4)cc3)ccc12	8.56%	
CCOC(=O)N1CCN(C(=O)c2ccc3c(=O)n(CCc4ccc(OC)c(OC)c4)c(=O)[nH]c3c2)CC1	-12.7%	
O=C(NS(=O)(=O)c1cccs1)[C@H]1O[C@@H](n2ccc(=O)[nH]c2=O)[C@H](O)[C@@H]1O		31.6 µM (active)
CCOc1ccc(C(=O)N(CCN(C)C)CC(=O)OC(C)(C)C)cc1	-10.9%	
CN(CC(=O)Nc1ccc(N2CCOCC2)cc1)CC(=O)Nc1ccccc1[N+](=O)[O-]	1.25%	
COc1ccc(-c2nnc(SC(=O)N3c4ccccc4Sc4ccccc43)o2)cc1		8.91 µM (active)
O=C(NCCn1c(-c2ccccc2)nc2ccccc21)NCc1ccccc1	1.71%	
Cc1ccc2cc(C(=O)NCc3cccnc3-n3cccn3)c(C)nc2c1	7.82%	
Cc1cc(Br)ccc1NC(=O)C1CCCCC1	0.587%	
Cc1oc2cc([N+](=O)[O-])c(O)c([N+](=O)[O-])c2c1C(=O)c1ccc(Br)cc1		28.2 µM (active)
CC(C)COC(=O)/C(C#N)=C\c1c[nH]c2ccccc12	-52.5%	
CCOC(=O)Cn1c2c(c(-c3ccccc3OC)cc1=O)CCCC2	17.6%	
CCNC(=O)C1CCCN1S(=O)(=O)c1ccc(Br)s1 (centres undefined)	4.48%	
CCCN(C)C(=O)CCC[C@H]1NC[C@@H]2C[C@H]1CN(Cc1ccccc1)C2	-0.277%	
CCCOc1cccc(-c2cc(C(=O)OC)c3ccccc3n2)c1	4.79%	
CCOc1ccc(CNC(=O)c2ncoc2-c2cccs2)cc1OC	29.3%	
COC(=O)c1ccc2nc(-c3cccc(Br)c3)c(Cc3ccccc3C(F)(F)F)n2c1	0%	
Cc1ccc(NC(=O)CN(C)C(=O)c2nn(-c3ccccc3)c3c2CCC3)cc1	20.1%	
